Assay [1] can be described thus: E. coli DRC41 culture turbidity changes, primary screen, E. coli filamentation inducer project, strain DRC41, OD650, 48 h (AID 1152).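 Further: E. coli MC1000 strain DRC41 lacking acrAB efflux pump and sulA.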 The note with it: E. coli DRC41 (acrAB sulA), higher = more signal, called active from +8 up or from −8 down.
A short description of assay [2]: small-molecule binders of probe aLefty1, primary screen, biochemical, small-molecule microarray, 635/667 nm fluorescence (AID 1153).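 Further: score merges spot fluorescence with signal-to-noise ratio from the scanned slide images.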 The note with it: higher = more signal.
Assay [3] is described as follows: PSAC antagonists in infected red cells, primary screen, cell-based, P. falciparum Indochina, OD700, 1 h (AID 1154). The note with it: P. falciparum Indochina infected RBC osmotic lysis, higher = more signal, called active from +8 up or from −8 down.
Assay [4] is described as follows: PSAC antagonists in infected red cells, primary screen, cell-based, P. falciparum Indochina, OD700, 2 h (AID 1155).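 Further: lysis reports solute entry through the parasite surface anion channel PSAC; channel blockers reduce lysis of infected cells.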 The note with it: P. falciparum Indochina infected erythrocytes, osmotic lysis OD700; higher = more signal, called active from +8 up or from −8 down.
Assay [5] is described as follows: osmotic lysis modulators in infected erythrocytes, primary screen, PSAC antagonist project, cell-based, P. falciparum Indochina, OD700, 3 h (AID 1156). The note with it: higher = more signal, called active from +8 up or from −8 down.
The nature of assay [6]: PSAC antagonists in infected red cells, primary screen, cell-based, P. falciparum Indochina, OD700, 18 h (AID 1157). The settings on record: P. falciparum Indochina infected erythrocytes, osmotic lysis OD700, 18 h; higher = more signal, called active from +8 up or from −8 down.
Assay [7] in a line: modulators of S6 phosphorylation in cells, primary screen, cell-based, A549, cytoblot, luminescence, serum-stimulated (AID 1158).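 Further: serum-stimulated A549 lung adenocarcinoma cells; signal is phosphorylated S6 detected by cytoblot immunostaining with HRP secondary.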 The settings on record: A549 phospho-S6 cytoblot, 5 h, higher = more signal.
Assay [8] deals with NADPH oxidase 2 (Homo sapiens) (UniProt P04839). Description: NOX2-dependent H2O2 signal modulators, primary screen, NOX inhibitor project, cell-based, HEK293-NOX2, PMA-stimulated, Amplex Red fluorescence (AID 1159). Further: test concentration not given here. The settings on record: 45 min, higher = more signal, called active from +8 up or from −8 down.
The target in assay [9] is NADPH oxidase 4 (Homo sapiens) (UniProt Q9NPH5). Description: NOX4-dependent H2O2 signal modulators, primary screen, NOX inhibitor project, cell-based, HEK293-NOX4, tetracycline-induced, Amplex Red fluorescence (AID 1160). The note with it: 45 min, higher = more signal, called active from +8 up or from −8 down.
In assay [10] the target is NADPH oxidase 5 (Homo sapiens) (UniProt Q96PH1). Description: NOX5-dependent H2O2 signal modulators, primary screen, NOX inhibitor project, cell-based, HEK293-NOX5, Amplex Red fluorescence (AID 1161). The note with it: HEK293-NOX5, ionomycin, 45 min, higher = more signal.
The nature of assay [11]: A549 cell viability effects, profiling panel, calcein-AM fluorescence, 48 h, basal (AID 1162). Further: test concentration not given here. The note with it: higher = more signal.
The nature of assay [12]: adipocyte viability effects, profiling panel, cell-based, 3T3-L1 adipocytes, calcein-AM fluorescence, 48 h, basal (AID 1163). Further: test concentration not given here. The note with it: 3T3-L1 adipocytes viability, higher = more signal.
Assay [13] can be described thus: HepG2 cell viability effects, profiling panel, calcein-AM fluorescence, 48 h, basal (AID 1164). Further: test concentration not given here. The note with it: higher = more signal.
Assay [14] is described as follows: MM1S cell viability effects, profiling panel, calcein-AM fluorescence, 48 h, basal (AID 1165).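 Further: viability of MM1S multiple myeloma cells under basal unstimulated conditions; test concentration not given here.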 The note with it: higher = more signal.
The nature of assay [15]: basal RPMI8226 viability, no added stimulus, profiling panel, cell-based, calcein-AM fluorescence, 48 h, PK04 Diversity Set (AID 1166).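 Further: cells grown under basal conditions without added stimulus; test concentration not given here.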 The note with it: RPMI8226 myeloma viability, higher = more signal.
The nature of assay [16]: basal HepG2 mitochondrial membrane potential changes, profiling panel, cell-based, JC-1 fluorescence, 24 h, 100 nL compound (AID 1167). Further: test concentration not given here. The settings on record: higher = more signal.
Assay [17] can be described thus: basal 3T3-L1 adipocyte mitochondrial potential changes, profiling panel, cell-based, JC-1 fluorescence, 3T3-L1 adipocytes, 24 h, 100 nL compound (AID 1168). Further: test concentration not given here. The note with it: JC-1 mitochondrial fluorescence, higher = more signal, called active from +8 up or from −8 down.
Assay [18] can be described thus: basal RPMI8226 mitochondrial membrane potential changes, profiling panel, cell-based, JC-1 fluorescence, 24 h, 100 nL compound (AID 1169). Further: test concentration not given here. The note with it: RPMI8226 myeloma, JC-1 mitochondrial potential fluorescence, higher = more signal.
Assay [19] can be described thus: basal MM1S mitochondrial membrane potential changes, profiling panel, cell-based, JC-1 fluorescence, 24 h, 100 nL compound (AID 1170). Further: test concentration not given here. The note with it: higher = more signal.
Assay [20] can be described thus: A549 lung cancer cell viability effects, profiling panel, resazurin fluorescence, 24 h, PK04 Diversity Set (AID 1171). Further: test concentration not given here. The settings on record: higher = more signal, called active from +8 up or from −8 down.

Each structure is given as a SMILES string. Active and inactive are the calls of the source.

NADPH oxidase 2 (Homo sapiens), sequence (P04839 whole entry, looked up): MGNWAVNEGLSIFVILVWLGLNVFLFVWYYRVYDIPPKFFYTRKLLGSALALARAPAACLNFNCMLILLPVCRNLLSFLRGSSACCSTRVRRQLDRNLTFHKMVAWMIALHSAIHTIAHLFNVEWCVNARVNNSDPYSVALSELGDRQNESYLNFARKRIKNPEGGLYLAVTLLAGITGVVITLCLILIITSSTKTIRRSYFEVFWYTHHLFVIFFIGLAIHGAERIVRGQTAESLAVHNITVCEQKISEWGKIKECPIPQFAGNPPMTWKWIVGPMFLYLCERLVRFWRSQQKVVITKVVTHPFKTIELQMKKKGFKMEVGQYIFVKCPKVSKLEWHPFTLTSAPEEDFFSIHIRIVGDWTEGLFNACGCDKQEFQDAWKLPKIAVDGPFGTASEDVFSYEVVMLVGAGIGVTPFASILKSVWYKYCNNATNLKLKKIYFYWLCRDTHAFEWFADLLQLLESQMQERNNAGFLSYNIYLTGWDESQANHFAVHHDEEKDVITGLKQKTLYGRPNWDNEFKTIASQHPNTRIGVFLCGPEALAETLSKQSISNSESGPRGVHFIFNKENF
NADPH oxidase 4 (Homo sapiens), sequence (Q9NPH5 whole entry, looked up): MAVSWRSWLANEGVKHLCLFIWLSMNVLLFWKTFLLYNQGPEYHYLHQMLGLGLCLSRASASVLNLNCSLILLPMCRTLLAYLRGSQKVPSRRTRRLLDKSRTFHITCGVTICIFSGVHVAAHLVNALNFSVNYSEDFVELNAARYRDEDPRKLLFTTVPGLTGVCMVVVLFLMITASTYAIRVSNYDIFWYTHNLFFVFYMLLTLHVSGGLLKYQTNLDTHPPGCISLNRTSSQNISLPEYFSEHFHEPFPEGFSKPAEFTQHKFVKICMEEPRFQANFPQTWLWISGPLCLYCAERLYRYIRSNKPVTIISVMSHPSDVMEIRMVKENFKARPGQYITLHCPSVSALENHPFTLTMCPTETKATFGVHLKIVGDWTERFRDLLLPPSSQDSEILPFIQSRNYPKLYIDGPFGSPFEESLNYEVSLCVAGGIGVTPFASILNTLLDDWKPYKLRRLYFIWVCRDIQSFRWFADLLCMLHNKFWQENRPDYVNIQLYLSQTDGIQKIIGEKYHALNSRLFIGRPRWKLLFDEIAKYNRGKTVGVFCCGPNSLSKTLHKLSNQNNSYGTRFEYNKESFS
NADPH oxidase 5 (Homo sapiens), sequence (Q96PH1 whole entry, looked up): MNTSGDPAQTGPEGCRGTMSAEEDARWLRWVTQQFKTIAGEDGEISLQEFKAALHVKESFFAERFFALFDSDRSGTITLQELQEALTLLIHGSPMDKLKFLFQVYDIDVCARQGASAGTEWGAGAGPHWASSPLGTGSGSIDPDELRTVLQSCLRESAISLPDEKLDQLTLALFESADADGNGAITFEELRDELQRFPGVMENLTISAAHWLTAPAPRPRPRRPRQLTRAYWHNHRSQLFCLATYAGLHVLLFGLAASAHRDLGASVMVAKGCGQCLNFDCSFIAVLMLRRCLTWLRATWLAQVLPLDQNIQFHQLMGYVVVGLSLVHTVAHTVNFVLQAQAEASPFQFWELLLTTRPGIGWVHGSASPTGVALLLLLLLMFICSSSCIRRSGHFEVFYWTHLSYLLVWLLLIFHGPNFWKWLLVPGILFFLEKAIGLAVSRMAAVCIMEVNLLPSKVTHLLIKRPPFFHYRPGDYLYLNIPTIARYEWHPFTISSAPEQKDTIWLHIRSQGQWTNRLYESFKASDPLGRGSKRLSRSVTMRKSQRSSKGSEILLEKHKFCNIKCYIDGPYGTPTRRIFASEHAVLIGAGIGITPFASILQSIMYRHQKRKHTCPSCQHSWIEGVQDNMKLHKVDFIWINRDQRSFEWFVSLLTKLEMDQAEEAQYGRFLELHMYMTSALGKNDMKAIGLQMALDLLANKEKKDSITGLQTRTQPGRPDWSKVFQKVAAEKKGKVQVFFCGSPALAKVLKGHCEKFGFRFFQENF

`COC(=O)c1c(CC[C@@H](CO)NC(=O)N[C@H](Cn2cc(Cc3ccccc3)nn2)C(C)C)oc(C(C)=O)c1C(=O)OC`: the z-score in assay [1] was 0.618 (inactive); in assay [3], 1.62 (inactive); in [4] it was -0.452 (inactive); in assay [5], 0.695 (inactive); in assay [6] it was -0.177 (inactive); in [7] it was 1.53. The z-score in assay [8] is -3.91 (inactive); in assay [9], -1.31 (inactive); in [10], 0.197; in assay [11], -0.138; in assay [12], 1.62; in assay [13], 0.141. The z-score in [14] is 0.486; in [15], -0.298; in assay [16], -0.0757; in [17], 1.58 (inactive); in assay [18], 0.4; in assay [19], 0.492. The z-score in assay [20] was -0.896 (inactive). The compound also displayed a composite z-score in assay [2] of -0.101.
For the compound `O=C1OCCC/C=C\[C@H]2OC34C=CCN(Cn5nnc6ccccc65)C(=O)[C@H]3N(CCO)C(=O)[C@@H]4C12` (stereo not given in full), the z-score in [1] was 1.8 (inactive); in assay [3] it was 1.55 (inactive); in [4], 0.299 (inactive); in assay [5] it was 0.292 (inactive); in assay [6] it was 0.335 (inactive); in assay [7] it was 1.64. In addition, the z-score in assay [8] is 1.41 (inactive); in assay [9], 0.409 (inactive); in [10] it was 1.92; in [11], 0.499; in assay [12], 1.02; in assay [13] it was -0.822. Further, the z-score in assay [14] was 0.971; in assay [15], -0.117; in assay [16], 0.31; in assay [17], 0.192 (inactive); in [18] it was 0.656; in assay [19], -0.345. Further, the z-score in assay [20] was -0.66 (inactive). Further, the composite z-score in assay [2] was determined as 0.16.
Take `COc1cc(OC)c(C(O)C2C=CC3C(=O)NC(=O)C3N2Nc2ccc(Cl)cc2Cl)cc1Br` (stereo not given): the z-score is -2.02 (inactive) in [1]; 4.81 (inactive) in assay [3]; 1.4 (inactive) in assay [4]; -0.372 (inactive) in [5]; 1.84 (inactive) in assay [6]; -0.924 in assay [7]. The z-score was -0.603 (inactive) in assay [8]; -5.17 (inactive) in assay [9]; -1.12 in assay [10]; -1.52 in assay [11]; 0.0779 in assay [12]; -2.49 in assay [13]. The z-score in assay [14] was -3.42; in assay [15] it was -3.97; in [16] it was -2.87; in assay [17], -0.82 (inactive); in assay [18] it was -1.09; in assay [19], -1.27. In addition, the z-score in [20] was -2.56 (inactive). Also, in assay [2], the composite z-score was found to be 0.689.
As for `C=CCOC(=O)[C@H]1[C@@H]2C(=O)O[C@@H](c3ccccc3)[C@@H](c3ccccc3)N2[C@@H](c2ccc(OCCOC(=O)[C@@H]3C[C@@H]4C(=O)N5CCC[C@H]5C(=O)N4[C@@H]3c3cccc(OCCO)c3)cc2)[C@]12C(=O)Nc1ccccc12`, the z-score in assay [1] was -0.152 (inactive); in assay [3] it was 3.47 (inactive); in assay [4], 1.16 (inactive); in [5], 3.5 (inactive); in [6] it was 0.671 (inactive); in assay [7], 0.605. The z-score in assay [8] was 2.26 (inactive); in [9], 0.917 (inactive); in assay [10], 0.15; in [11], -0.0865; in assay [12] it was 1.05; in assay [13], -0.786. In addition, the z-score is -0.423 in assay [14]; 0.107 in assay [15]; -1.41 in assay [16]; -0.0892 (inactive) in assay [17]; -0.737 in assay [18]; -0.421 in [19]. The z-score in assay [20] was -1.65 (inactive). Besides, the composite z-score in assay [2] is 0.603.
`O=C1O[C@@H](c2ccccc2)[C@@H](c2ccccc2)N2[C@@H](c3ccc(OCCO)cc3)[C@]3(C(=O)Nc4ccccc43)[C@@H](C(=O)NC[C@H](O)c3ccccc3)[C@H]12`: the z-score is -0.29 (inactive) in [1]; 6.58 (inactive) in assay [3]; 1.85 (inactive) in [4]; 0.539 (inactive) in assay [5]; 0.779 (inactive) in assay [6]; -0.29 in assay [7]. Besides, the z-score in assay [8] was 1.62 (inactive); in [9], 0.918 (inactive); in assay [10] it was 0.81; in assay [11] it was -0.462; in assay [12], -0.0144; in assay [13], -0.328. Moreover, the z-score in [14] is -0.38; in assay [15] it was -0.575; in assay [16] it was -1.76; in assay [17], -0.872 (inactive); in [18], -0.53; in assay [19], -0.226. Besides, in assay [20], the z-score is 0.496 (inactive). This compound also gave a composite z-score in assay [2] of -0.0491.

Source of the values: PubChem BioAssay.
